# From PubChem BioAssay (Tox21)
# Records with an inconclusive call do not appear. Unmarked numbers belong to inactive results. The call rests on the fitted dose curve; in most records, active means well fitted cell-killing curve with a large enough effect in the repeat runs; inconclusive means weak or mixed curves; inactive means flat fitted curve, though single readings scatter.
# Experiment: qHTS assay to identify small molecule antagonists of the estrogen related receptor (ERR) signaling pathway - cell viability counter screen (AID 1224818)
# Details: ERR reporter cell line viability counter screen; series mostly up to 46.1 µM; viability change, negative = cytotoxic: at the top concentration
# In short: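 Cytotoxicity counter screen: fluorescence from CellTiter-Fluor, added after 17.5 h compound exposure at 37 C and read 30 min later. ERR cell line seeded at 2,000 cells/well, preincubated 6 h before dosing.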
# On the % scale 0 is the no-effect control and ±100 the full control effect.
row,Compound,"viability change, negative = cytotoxic [%]"
1,CN(C)C(=O)[C@H](O)[C@H](Cc1ccccc1)NC(=O)c1cc2cc(Cl)ccc2[nH]1,4.23
2,CCCn1c(=O)[nH]c(=O)c2[nH]cnc21,-8.78
3,Nc1ncnc2c1ncn2[C@@H]1O[C@H](COP(=O)(O)OP(=O)(O)OP(=O)(O)OP(=O)(O)OC[C@@H]2O[C@H](n3cnc4c(N)ncnc43)[C@@H](O)C2O)C(O)[C@H]1O (some centres not stated),8.66
4,CC(=O)O[C@H]1Cc2ccccc2N(C(N)=O)c2ccccc21,10.2
5,O=C1NC(=O)/C(=C/c2ccc3nccnc3c2)S1,-3.46
6,CCN(CC)CCOC(=O)c1cc(Cl)c(N)cc1OC,11.4
7,Cc1cc(NC2CCCCC2)nc(-n2nc(C)cc2C)n1,-11.4
8,Clc1ccc(N2CCN(Cc3c[nH]c4ncccc34)CC2)cc1,-0.497
9,O=C(O)CCC(C(=O)O)N1C(=O)c2ccccc2C1=O (configuration not stated),13.5
10,O=C(Nc1nc2ccccc2n1CCN1CCOCC1)c1cccc([N+](=O)[O-])c1,-20.9
11,NCCNS(=O)(=O)c1cccc2c(Cl)cccc12,-3.32
12,CCCCCCCCCC[Si](C)(C)CCC(=O)NC(Cc1ccc(C)cc1)c1ccccc1 (configuration not stated),11
13,COc1ccc(C(=O)NCc2cccnc2)cc1C(=O)NCc1cccnc1,7.91
14,Nc1ccn([C@H]2O[C@H](CO)[C@@H](O)C2(F)F)c(=O)n1,8.81
15,CCCn1c(=O)c2[nH]c(C3CCCC3)nc2n(CCC)c1=O,10.3
16,O=C1/C(=C/c2ccsc2)CC/C1=C\c1cccs1,-4.77
17,CC(C)(C)c1ccc(/C=C/C(=O)Nc2ccc3c(c2)OCCO3)cc1,-14.6
